# Values joined by “and” are separate entries in the source; they are usually repeats but may differ in a detail not shown here. Equal values may be shown once. Active and inactive are the calls of the source. Unless noted, no stated cut-off is given here; in the data, active means inhibition above about 80%; inactive means the rest.
# Legend:
# [1] = viability rescue of complex I mutant cybrids, primary screen, cell-based, galactose medium, ATP luminescence (AID 1645843;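 active means z-score of at least 1.8 in each of two replicates, scored against plate mean and spread of sample wells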;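 further: positive z means more ATP and so rescue of galactose-driven cybrid death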); conditions: complex I mutant cybrid cells, 72 h, stronger effect = higher value
# [2] = LFS_MB_P medulloblastoma growth inhibition, cell-based, chromothripsis tumors, cisplatin or BGB combos (AID 1671449); conditions: LFS_MB_P medulloblastoma cells;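 further: cells exposed for 96 hours; 0% = vehicle DMSO and 100% = killing by high DMSO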
# [3] = HDN33 neuroblastoma growth inhibition, cell-based, chromothripsis tumors, cisplatin or BGB combos (AID 1671450); conditions: HDN33 neuroblastoma cells, stronger effect = higher value;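 further: cells exposed to compound for four days; 0% = vehicle DMSO and 100% = cell killing by high DMSO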
# [4] = ICB984 medulloblastoma cell growth inhibition, synergistic combos for chromothripsis tumors, cisplatin or BGB combos (AID 1671451; call rule not given here;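 further: cells exposed for 96 hours before readout; 0% = vehicle DMSO and 100% = killing by high DMSO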); conditions: ICB984 medulloblastoma cells, drug combinations, stronger effect = higher value
# [5] = LFS_MB_1R medulloblastoma cell growth inhibition, synergistic combos for chromothripsis tumors, cisplatin or BGB combos (AID 1671452); conditions: LFS_MB_1R medulloblastoma cells, stronger effect = higher value;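 further: cells exposed for 96 hours before readout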
# [6] = HTB85 osteosarcoma cell growth inhibition, synergistic combos for chromothripsis tumors, BGB or cisplatin IC20 combos (AID 1671453); conditions: HTB85 osteosarcoma cells, drug combinations, stronger effect = higher value;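 further: cells exposed for 96 hours before readout; 0% = vehicle DMSO and 100% = high DMSO killing control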
# [7] = CRL2098 osteosarcoma cell growth inhibition, synergistic combos for chromothripsis tumors, BGB or cisplatin IC20 combos (AID 1671454); conditions: CRL2098 osteosarcoma cells, drug combinations, stronger effect = higher value;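 further: cells exposed for 96 h before readout; 0% = vehicle DMSO and 100% = killing by high DMSO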
# [8] = HD-MB03 medulloblastoma cell growth inhibition, synergistic combos for chromothripsis tumors, BGB or cisplatin IC20 combos (AID 1671455; in the data active means inhibition above about 83%;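 further: 0% = vehicle DMSO and 100% = high DMSO as cytotoxic control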); conditions: HD-MB03 medulloblastoma cells, stronger effect = higher value
# [9] = UWB1.289 ovarian carcinoma cell growth inhibition, synergistic combos for chromothripsis tumors, BGB or cisplatin combos (AID 1671456); conditions: UWB1.289 ovarian carcinoma cells, stronger effect = higher value;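 further: cells exposed to compound for four days; 0% = vehicle DMSO and 100% = killing by high DMSO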
# [10] = LFS_MB_2R medulloblastoma cell growth inhibition, synergistic combos for chromothripsis tumors, cisplatin combos (AID 1671457); conditions: LFS_MB_2R medulloblastoma cells, stronger effect = higher value;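 further: cells exposed to compound for four days before readout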
# [11] = MDA-MB-436 breast carcinoma cell growth inhibition, synergistic combos for chromothripsis tumors, BGB or cisplatin combos (AID 1671458; call rule not given here;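 further: cells exposed for 96 hours; 0% = vehicle DMSO and 100% = killing by high DMSO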); conditions: MDA-MB-436 breast carcinoma growth inhibition, drug combinations, stronger effect = higher value
# [12] = UWB1.289_BRCA1 ovarian cancer growth, cell-based, BGB or cisplatin combinations (AID 1671459); conditions: UWB1.289 BRCA1 ovarian carcinoma, drug combinations, stronger effect = higher value
# [13] = human astrocyte viability loss, single and combined drugs, cytotoxicity control for chromothriptic childhood tumor combination screen, cell-based, BGB or cisplatin IC20 combos (AID 1671460); conditions: Human astrocytes, drug combinations, stronger effect = higher value;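 further: cells exposed to compounds for 96 hours before viability readout; 0% = vehicle and 100% = killing control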
# [14] = growth inhibition of BT084 medulloblastoma cells, cell-based, ICGC_MB145, cisplatin and BGB IC40 combos (AID 1671461); conditions: drug combinations, stronger effect = higher value;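 further: cells exposed to drugs for 96 hours; 0% = vehicle DMSO and 100% = high DMSO full killing control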
# [15] = growth inhibition of RCMB18 medulloblastoma cells, cell-based, cisplatin and BGB IC40 combos (AID 1671462); conditions: stronger effect = higher value;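 further: cells exposed to compound for four days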
# [16] = growth inhibition of CRL1545 osteosarcoma cells, cell-based, cisplatin and BGB IC20 combos (AID 1671464); conditions: stronger effect = higher value;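 further: cells exposed to compound for 96 hours before readout; 0% = vehicle DMSO and 100% = high DMSO killing control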
# [17] = measured here: combination with BGB IC40, at 0.05 µM
# [18] = measured here: with BGB IC20 combination, at 0.5 µM
# [19] = measured here: with cisplatin IC20 combination, at 0.5 µM
# [20] = measured here: combination with cisplatin, at 0.5 µM
# [21] = measured here: combination with cisplatin, at 5 µM
smiles,measurement,setting,value
CCCC(C)c1nc2c(cnn2CC(C)C)[nH]1 (configuration not stated),z-score,[1],1.06 (inactive)
CCCCn1cc(-c2cc(C(=O)N3CCCC3C)c3cccc(C)c3n2)cn1 (configuration not stated),z-score,[1],1.28 (inactive)
Cc1nsc(NC(=O)N2CCN(c3ccccc3)CC2C)n1 (configuration not stated),z-score,[1],2.15 (active)
Cc1cccc2c(C(=O)N(C)C(C)C)cc(-c3cnn(C(C)C)c3)nc12,z-score,[1],2.17 (active)
Nc1cc(F)ccc1NC(=O)/C=C/c1cnn(C/C=C/c2ccccc2)c1,inhibition,"[2]; at 0.5 µM, stronger effect = higher value",19.7% (inactive) and -29.8% (inactive)
same,inhibition,"[2]; measured here: combination with BGB IC20, at 0.005 µM",-27.4% and -4.91%
same,inhibition,"[2]; measured here: combination with BGB IC40, at 0.005 µM",89.6% and -23%
same,inhibition,[2]; [17],10.4% and 0.325%
same,inhibition,"[2]; measured here: combination with cisplatin, at 0.5 µM, stronger effect = higher value",-17.2% and -44.8%
same,inhibition,"[2]; measured here: combination with cisplatin, at 5 µM, stronger effect = higher value",-14.4% and -23.8%
same,inhibition,"[3]; BGB combo, at 5 µM",-55.4% and -3.94%
same,inhibition,[3]; at 0.5 µM,-46.1% (inactive) and -1.14% (inactive)
same,inhibition,"[3]; cisplatin combo, at 5 µM",-62.1% and 12.2%
same,inhibition,[3]; [18],-50.1% and 0.078%
same,inhibition,[3]; [19],-34.6% and -2.05%
same,inhibition,"[3]; single agent, at 5 µM",-50.8% and -2.21%
same,inhibition,"[4]; BGB IC20 combo, at 0.005 µM",-16.5% and -7.2%
same,inhibition,"[4]; BGB IC40 combo, at 0.005 µM",-16% and 5.39%
same,inhibition,"[4]; BGB IC40 combo, at 0.05 µM",-9.88% and 2.13%
same,inhibition,[4]; at 0.5 µM,-33.8% (inactive) and -9.71% (inactive)
same,inhibition,"[4]; cisplatin combo, at 0.05 µM",-15.5% and -1.74%
same,inhibition,"[4]; cisplatin combo, at 0.5 µM",-45.9% and -17.3%
same,inhibition,"[4]; cisplatin combo, at 5 µM",-20.4% and -41.2%
same,inhibition,"[4]; measured here: 5 uM single agent, at 5 µM",-25.9% and -12.4%
same,inhibition,[5]; at 0.5 µM,-30.2% (inactive) and -13.5% (inactive)
same,inhibition,[5]; [17],-20% and -25.7%
same,inhibition,[5]; [20],-51.6% and -12%
same,inhibition,[5]; [21],-19.1% and 0.402%
same,inhibition,[6]; at 0.5 µM,-30% (inactive) and 0.99% (inactive)
same,inhibition,"[6]; measured here: with BGB IC20, at 0.5 µM",-21.5% and 1.42%
same,inhibition,"[6]; measured here: with BGB IC20, at 5 µM",-17.1% and -19.7%
same,inhibition,"[6]; measured here: with cisplatin IC20, at 0.5 µM",-35.4% and -2.87%
same,inhibition,"[6]; measured here: with cisplatin IC20, at 5 µM",19.9% and 1.46%
same,inhibition,"[6]; single agent, at 5 µM",-33.7% and -0.677%
same,inhibition,[7]; at 0.5 µM,-90.2% (inactive) and -24% (inactive)
same,inhibition,"[7]; measured here: combination with BGB at IC20, at 0.5 µM",-110% and -20.4%
same,inhibition,"[7]; measured here: combination with cisplatin at IC20, at 0.5 µM",-83.6% and -21.7%
same,inhibition,[8]; at 0.5 µM,-17.4% (inactive) and -5.34% (inactive)
same,inhibition,"[8]; measured here: combo with BGB at IC20, at 0.5 µM",-11.2% and -7.19%
same,inhibition,"[8]; measured here: combo with cisplatin at IC20, at 0.5 µM",-20.1% and 0.566%
same,inhibition,[9]; at 0.5 µM,-10.9% (inactive) and -4.29% (inactive)
same,inhibition,"[9]; measured here: inhibition with BGB combination, at 0.05 µM",-7.43% and -5.9%
same,inhibition,"[9]; measured here: inhibition with cisplatin combination, at 0.05 µM",-31.6% and -3.68%
same,inhibition,[10]; at 0.5 µM,-20.7% (inactive) and -11.8% (inactive)
same,inhibition,[10]; [20],-25.8% and -7.04%
same,inhibition,[10]; [21],-6.14% and -2.99%
same,inhibition,[11]; at 0.5 µM,-30.9% (inactive) and -9.97% (inactive)
same,inhibition,"[11]; measured here: BGB combination, at 0.5 µM",-13.1%
same,inhibition,"[11]; measured here: BGB combination, at 5 µM",-3.22% and -1.12%
same,inhibition,"[11]; measured here: cisplatin combination, at 0.5 µM",-59.9% and -6.82%
same,inhibition,"[11]; measured here: cisplatin combination, at 5 µM",8% and 15.6%
same,inhibition,"[12]; BGB combination, concentration series, at 5 µM",-29.7% and 12%
same,inhibition,[12]; at 0.5 µM,-22.5% (inactive) and -3.56% (inactive)
same,inhibition,"[12]; cisplatin combination, concentration series, at 5 µM",-4.42% and 12.4%
same,inhibition,[13]; at 0.5 µM,2.29% (inactive) and 8.32% (inactive)
same,inhibition,"[13]; measured here: combo with BGB IC20, at 0.5 µM",16.9% and 12.5%
same,inhibition,"[13]; measured here: combo with cisplatin IC20, at 0.5 µM",-7.65% and 10.5%
same,inhibition,[14]; at 0.5 µM,-9.17% (inactive) and 0.933% (inactive)
same,inhibition,"[14]; cisplatin combination, at 0.5 µM",-6.82% and -1.46%
same,inhibition,"[14]; cisplatin combination, at 5 µM",-105% and 25.2%
same,inhibition,"[14]; measured here: BGB IC40 combination 0.05 uM, at 0.05 µM",-19.8% and -24.1%
same,inhibition,"[14]; single agent, at 5 µM",-7.33% and 11.8%
same,inhibition,[15]; at 0.5 µM,2.62% (inactive) and -10.6% (inactive)
same,inhibition,"[15]; cisplatin combo, at 5 µM",-19.2% and 26.8%
same,inhibition,"[15]; measured here: BGB IC40 combination, at 0.05 µM",-14.2% and 7.18%
same,inhibition,[15]; [20],9.23% and 6.5%
same,inhibition,"[15]; single agent, at 5 µM",5.68% and -6.78%
same,inhibition,[16]; at 0.5 µM,-28.2% (inactive) and -6.93% (inactive)
same,inhibition,[16]; [18],-50.8% and -4.55%
same,inhibition,[16]; [19],-18.7% and -8.13%
same,inhibition,"[16]; single agent, at 0.05 µM",-48.6% and -13.2%
same,inhibition,"[16]; single agent, at 5 µM",23.9% and 22.7%
